Of roughly 8,800 targets only a part is listed; those with a hit were picked by preference. About 0.5% of all pairs of compound and target were hits. Values without a mark were called inactive.
Compound: c1ccc([C@@H]2C[C@H]2NC2CCNCC2)cc1
Test: log2 fold change, soluble protein after heating vs DMSO (PISA); higher = thermal stabilisation; K562 lysate, 10 uM; active = over 0.2 and 3.5 SD of the protein, either way, in both replicates (recomputed)
Method in brief: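 A 30 min treatment with 10 μM compound was applied to crude K562 extract at 1 mg/mL protein in PBS pH 7.4 with 1 mM MgCl2. Heating for 3 min spanned 48°C-58°C, after which aliquots were pooled, adjusted to 0.5% NP-40 at 4°C and spun at 21,000xg for 90 min. TMTpro 16plex LC-MS/MS of the supernatant, with channel sums equalised, gave values recorded as log-two fold change in thermal stability against solvent controls, from duplicates.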

Chain of UniProt P48730 (P48730 whole entry, looked up): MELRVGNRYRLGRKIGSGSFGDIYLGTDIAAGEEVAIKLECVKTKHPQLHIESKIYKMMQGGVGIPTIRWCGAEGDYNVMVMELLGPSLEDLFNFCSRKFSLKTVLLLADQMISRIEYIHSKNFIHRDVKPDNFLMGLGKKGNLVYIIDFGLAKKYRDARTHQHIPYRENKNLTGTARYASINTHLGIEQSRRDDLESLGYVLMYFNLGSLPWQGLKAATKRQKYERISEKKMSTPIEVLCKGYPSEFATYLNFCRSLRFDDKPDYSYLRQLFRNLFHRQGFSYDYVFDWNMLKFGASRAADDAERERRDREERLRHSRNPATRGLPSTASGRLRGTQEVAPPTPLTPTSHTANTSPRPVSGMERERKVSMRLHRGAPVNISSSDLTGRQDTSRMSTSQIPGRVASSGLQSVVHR
Chain of UniProt P57737 (P57737 whole entry, looked up): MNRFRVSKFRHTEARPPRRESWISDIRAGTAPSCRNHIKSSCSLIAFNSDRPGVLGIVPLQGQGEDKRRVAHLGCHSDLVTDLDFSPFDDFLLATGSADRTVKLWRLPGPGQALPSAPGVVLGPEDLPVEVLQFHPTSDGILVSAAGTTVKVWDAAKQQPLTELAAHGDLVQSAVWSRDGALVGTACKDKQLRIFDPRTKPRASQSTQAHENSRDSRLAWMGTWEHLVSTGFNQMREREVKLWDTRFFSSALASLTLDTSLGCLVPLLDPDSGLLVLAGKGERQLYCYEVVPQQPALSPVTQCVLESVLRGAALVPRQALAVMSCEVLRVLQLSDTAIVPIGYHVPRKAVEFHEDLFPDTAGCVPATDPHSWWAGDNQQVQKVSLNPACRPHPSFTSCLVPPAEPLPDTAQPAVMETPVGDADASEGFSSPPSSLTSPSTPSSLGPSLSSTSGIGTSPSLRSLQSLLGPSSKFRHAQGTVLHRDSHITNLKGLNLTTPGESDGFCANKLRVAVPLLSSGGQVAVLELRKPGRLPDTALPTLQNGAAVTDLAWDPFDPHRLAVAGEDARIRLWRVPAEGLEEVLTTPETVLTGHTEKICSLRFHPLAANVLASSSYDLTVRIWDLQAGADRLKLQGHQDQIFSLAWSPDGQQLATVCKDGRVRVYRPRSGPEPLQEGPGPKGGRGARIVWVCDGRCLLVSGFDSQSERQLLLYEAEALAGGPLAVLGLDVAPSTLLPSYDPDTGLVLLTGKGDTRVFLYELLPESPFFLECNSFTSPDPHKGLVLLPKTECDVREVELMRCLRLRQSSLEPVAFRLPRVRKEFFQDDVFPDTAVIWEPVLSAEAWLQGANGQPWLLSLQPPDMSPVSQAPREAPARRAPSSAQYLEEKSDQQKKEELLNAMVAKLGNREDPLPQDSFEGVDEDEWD
Chain of UniProt O76075 (O76075 whole entry, looked up): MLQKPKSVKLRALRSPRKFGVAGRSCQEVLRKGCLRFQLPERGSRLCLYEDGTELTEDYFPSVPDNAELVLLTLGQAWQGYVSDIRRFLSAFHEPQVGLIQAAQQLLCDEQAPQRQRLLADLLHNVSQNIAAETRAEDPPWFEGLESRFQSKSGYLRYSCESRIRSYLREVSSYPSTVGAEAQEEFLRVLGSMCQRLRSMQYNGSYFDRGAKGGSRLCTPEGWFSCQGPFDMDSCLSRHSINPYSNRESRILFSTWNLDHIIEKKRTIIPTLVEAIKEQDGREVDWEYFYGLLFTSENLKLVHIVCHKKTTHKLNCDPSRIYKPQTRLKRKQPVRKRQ
Chain of UniProt Q96KA5 (Q96KA5 whole entry, looked up): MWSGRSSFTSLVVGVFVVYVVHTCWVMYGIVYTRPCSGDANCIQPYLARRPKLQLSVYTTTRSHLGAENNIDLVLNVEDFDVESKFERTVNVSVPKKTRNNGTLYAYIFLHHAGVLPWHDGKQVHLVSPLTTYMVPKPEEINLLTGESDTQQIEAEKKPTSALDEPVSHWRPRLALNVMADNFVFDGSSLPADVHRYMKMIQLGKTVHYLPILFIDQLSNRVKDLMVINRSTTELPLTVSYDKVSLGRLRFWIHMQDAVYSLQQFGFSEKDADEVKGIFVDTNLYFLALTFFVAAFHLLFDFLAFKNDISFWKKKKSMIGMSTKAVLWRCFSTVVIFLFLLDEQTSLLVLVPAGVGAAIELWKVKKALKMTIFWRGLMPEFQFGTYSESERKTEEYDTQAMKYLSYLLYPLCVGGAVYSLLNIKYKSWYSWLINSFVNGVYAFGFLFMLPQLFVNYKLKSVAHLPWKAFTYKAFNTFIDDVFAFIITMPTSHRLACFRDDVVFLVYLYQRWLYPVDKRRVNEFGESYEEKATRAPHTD
Chain of UniProt P67870 (P67870 whole entry, looked up): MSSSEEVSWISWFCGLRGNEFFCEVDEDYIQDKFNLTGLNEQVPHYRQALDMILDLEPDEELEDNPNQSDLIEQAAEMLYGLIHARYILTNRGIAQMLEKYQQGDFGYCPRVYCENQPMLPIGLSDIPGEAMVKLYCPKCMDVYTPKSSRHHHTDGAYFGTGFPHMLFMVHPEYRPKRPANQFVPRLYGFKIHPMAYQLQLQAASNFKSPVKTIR
Chain of UniProt O75153 (O75153 whole entry, looked up): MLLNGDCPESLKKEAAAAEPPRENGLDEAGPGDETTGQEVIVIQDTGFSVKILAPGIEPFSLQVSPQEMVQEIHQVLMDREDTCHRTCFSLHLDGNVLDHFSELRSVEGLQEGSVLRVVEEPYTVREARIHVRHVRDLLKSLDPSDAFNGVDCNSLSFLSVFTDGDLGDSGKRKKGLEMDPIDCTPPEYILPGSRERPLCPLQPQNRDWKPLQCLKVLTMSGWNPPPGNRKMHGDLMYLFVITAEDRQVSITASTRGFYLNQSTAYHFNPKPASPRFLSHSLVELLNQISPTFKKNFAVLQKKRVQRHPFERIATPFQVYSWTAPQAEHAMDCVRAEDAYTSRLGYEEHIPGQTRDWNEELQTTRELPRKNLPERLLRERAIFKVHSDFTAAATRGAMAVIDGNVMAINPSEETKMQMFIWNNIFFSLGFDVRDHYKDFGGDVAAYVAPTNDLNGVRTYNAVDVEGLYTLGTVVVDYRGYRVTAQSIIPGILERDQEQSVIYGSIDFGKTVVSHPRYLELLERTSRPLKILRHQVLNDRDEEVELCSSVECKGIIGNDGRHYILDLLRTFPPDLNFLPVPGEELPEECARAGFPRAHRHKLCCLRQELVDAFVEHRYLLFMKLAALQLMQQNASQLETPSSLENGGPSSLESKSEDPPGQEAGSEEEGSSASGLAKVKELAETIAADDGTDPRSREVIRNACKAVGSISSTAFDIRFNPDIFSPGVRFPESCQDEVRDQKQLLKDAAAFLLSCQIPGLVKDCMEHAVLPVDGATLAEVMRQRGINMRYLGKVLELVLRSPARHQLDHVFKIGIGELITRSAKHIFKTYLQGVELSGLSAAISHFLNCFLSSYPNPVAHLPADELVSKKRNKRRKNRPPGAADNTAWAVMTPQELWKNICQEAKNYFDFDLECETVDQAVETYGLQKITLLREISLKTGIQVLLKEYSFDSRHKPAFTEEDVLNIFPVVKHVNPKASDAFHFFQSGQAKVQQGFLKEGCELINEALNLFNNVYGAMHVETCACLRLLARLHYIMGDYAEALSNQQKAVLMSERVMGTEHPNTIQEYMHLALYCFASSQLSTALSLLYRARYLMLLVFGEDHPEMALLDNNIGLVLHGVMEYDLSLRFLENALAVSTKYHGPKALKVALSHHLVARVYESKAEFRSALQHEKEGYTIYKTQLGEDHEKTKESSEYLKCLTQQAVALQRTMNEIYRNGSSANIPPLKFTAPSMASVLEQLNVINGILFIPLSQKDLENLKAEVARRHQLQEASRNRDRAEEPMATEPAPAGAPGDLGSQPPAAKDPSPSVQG
Chain of UniProt Q96EP5 (Q96EP5 whole entry, looked up): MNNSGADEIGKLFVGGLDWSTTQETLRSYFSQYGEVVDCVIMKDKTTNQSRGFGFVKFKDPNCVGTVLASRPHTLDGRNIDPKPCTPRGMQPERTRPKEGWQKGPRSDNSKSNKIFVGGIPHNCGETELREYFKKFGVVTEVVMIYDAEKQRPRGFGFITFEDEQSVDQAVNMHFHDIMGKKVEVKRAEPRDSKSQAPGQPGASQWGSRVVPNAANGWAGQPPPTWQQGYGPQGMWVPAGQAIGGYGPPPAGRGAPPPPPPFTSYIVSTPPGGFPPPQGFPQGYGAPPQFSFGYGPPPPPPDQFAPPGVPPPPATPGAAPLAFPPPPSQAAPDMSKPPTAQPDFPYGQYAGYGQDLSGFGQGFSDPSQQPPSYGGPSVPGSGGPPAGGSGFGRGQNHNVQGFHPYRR
Chain of UniProt Q9UBM7 (Q9UBM7 whole entry, looked up): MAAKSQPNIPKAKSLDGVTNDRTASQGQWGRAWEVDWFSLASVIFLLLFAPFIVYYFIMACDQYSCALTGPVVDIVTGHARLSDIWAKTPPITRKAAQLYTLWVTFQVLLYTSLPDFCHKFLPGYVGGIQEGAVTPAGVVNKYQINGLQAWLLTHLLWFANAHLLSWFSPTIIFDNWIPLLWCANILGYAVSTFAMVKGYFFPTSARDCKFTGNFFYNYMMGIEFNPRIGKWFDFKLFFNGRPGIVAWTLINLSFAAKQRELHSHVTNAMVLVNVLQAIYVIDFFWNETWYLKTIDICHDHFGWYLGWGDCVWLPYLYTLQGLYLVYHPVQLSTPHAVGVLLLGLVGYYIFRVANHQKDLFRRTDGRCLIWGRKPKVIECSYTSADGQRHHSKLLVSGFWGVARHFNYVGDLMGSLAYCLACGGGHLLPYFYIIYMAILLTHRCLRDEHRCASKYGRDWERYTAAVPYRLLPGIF
Chain of UniProt P19784 (P19784 whole entry, looked up): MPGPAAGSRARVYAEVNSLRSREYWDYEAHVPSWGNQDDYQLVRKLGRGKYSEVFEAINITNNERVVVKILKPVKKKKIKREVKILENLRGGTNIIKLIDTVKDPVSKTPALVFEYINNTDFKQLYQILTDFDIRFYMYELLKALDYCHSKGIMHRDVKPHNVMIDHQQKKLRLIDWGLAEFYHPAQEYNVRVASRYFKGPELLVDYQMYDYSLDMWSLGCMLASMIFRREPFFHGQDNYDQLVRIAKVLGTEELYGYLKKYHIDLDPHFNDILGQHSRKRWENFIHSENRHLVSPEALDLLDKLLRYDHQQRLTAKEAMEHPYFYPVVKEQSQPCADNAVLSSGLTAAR

Target | log2 fold change
COX20 isoform 2 (UniProt Q5RI15) | 0.23
CTNNBL1 (UniProt Q8WYA6) | 0.073
CYP24A1 (UniProt Q07973) | -0.262
DLGAP5 (UniProt Q15398) | -0.015
DOCK8 (UniProt Q8NF50) | 0.05
DBF4 (UniProt Q9UBU7) | 0.078
CORO1A (UniProt P31146) | -0.019
CLASP1 (UniProt Q7Z460) | -0.007
DFFB (UniProt O76075) | 0.081
CLPTM1L (UniProt Q96KA5) | 0.022
COL6A5 (UniProt A8TX70) | -0.545
CLP1 (UniProt Q92989) | -0.1
DHCR7 (UniProt Q9UBM7) | 0.091
COG3 (UniProt Q96JB2) | 0.019
CNTN4 (UniProt Q8IWV2) | -0.319
CIAO2A (UniProt Q9H5X1) | 0.064
DAZAP1 (UniProt Q96EP5) | -0.086

Target | log2 fold change
CSNK2A2 (UniProt P19784) | 0.015
DCP1A (UniProt Q9NPI6) | -0.026
CLIC2 (UniProt O15247) | 0.029
CSTB (UniProt P04080) | -0.146
CSNK1D (UniProt P48730) | 0.025
CKAP2 (UniProt Q8WWK9) | -0.021
CNOT2 (UniProt Q9NZN8) | 0.008
CLUH (UniProt O75153) | -0.058
DENND6A (UniProt Q8IWF6) | 0.023
CSNK2B (UniProt P67870) | -0.016
CORO7 isoform 3 (UniProt P57737) | 0.036
CHMP4A isoform 2 (UniProt Q9BY43) | -0.152
CINP isoform 3 (UniProt Q9BW66) | -0.145
CLCN3 (UniProt P51790) | 0.017
CHUK (UniProt O15111) | 0.015
CSTF2 (UniProt P33240) | 0.01
CLIP1 isoform 1 (UniProt P30622) | -0.019

From the supplement of paper PMC10849652
